Active and inactive are the calls of the source. Unless noted, how the calls were made is not given here.
Legend:
[1] = system: XIP peptide (Xip251-270) binding; assay: XIP fragment 251-270 binding compounds – biochemical, small-molecule microarray, fluorescence 635/667 nm, 0.1 µg/mL protein, primary screen (AID 1182); conditions: fluorescent protein binding, 635 nm, higher = more signal, called active from +8 up or from −8 down
XIP peptide (Xip251-270) = assay: compounds binding XIP fragment 251-270 – biochemical, small-molecule microarray, fluorescence 635/667 nm, 0.5 µg/mL protein, primary screen (AID 1183); conditions: fluorescence 635 nm, higher = more signal
[2] = blood-stage malaria parasite viability loss – strain 3D7, DAPI fluorescence, 100 nL, primary screen (AID 1184);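 further: parasites grown inside human red blood cells in medium with human serum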; conditions: P. falciparum 3D7 growth, 3 d, higher = more signal
[3] = target: Homeobox protein Hox-A13 (Mus musculus) (UniProt Q62424); assay: disruptors of Hoxa13 oligonucleotide interaction – biochemical, fluorescence polarization, labeled oligonucleotide, primary screen (AID 1185); conditions: Hoxa13:DNA binding, 15 min, higher = more signal, called active from +8 up or from −8 down
Sequence of Homeobox protein Hox-A13 (Mus musculus) (Q62424 whole entry, looked up): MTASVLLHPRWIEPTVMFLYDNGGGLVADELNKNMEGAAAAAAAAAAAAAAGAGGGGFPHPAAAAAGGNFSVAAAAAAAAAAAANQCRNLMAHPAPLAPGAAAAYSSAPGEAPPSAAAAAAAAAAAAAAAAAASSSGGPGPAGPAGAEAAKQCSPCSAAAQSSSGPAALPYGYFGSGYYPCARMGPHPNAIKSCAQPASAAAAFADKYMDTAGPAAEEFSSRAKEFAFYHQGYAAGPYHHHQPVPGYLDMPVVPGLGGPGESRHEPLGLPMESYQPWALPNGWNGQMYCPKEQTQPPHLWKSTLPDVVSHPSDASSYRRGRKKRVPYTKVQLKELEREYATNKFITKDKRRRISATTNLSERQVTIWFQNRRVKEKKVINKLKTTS

[4] = blockers of DNA damage checkpoint Chk1 activation – imaging, HeLa, hydroxyurea, phospho-Chk1 antibody, percent positive cells, primary screen (AID 1186); conditions: hydroxyurea-induced phospho-Chk1 immunofluorescence imaging, higher = more signal
[5] = blockers of DNA damage checkpoint Chk1 activation – imaging, HeLa, hydroxyurea, phospho-Chk1 nuclear intensity, primary screen (AID 1187); conditions: hydroxyurea-induced phospho-Chk1 immunofluorescence imaging, higher = more signal

SMILES	composite z-score [1]	composite z-score (XIP peptide (Xip251-270))	z-score [2]	z-score [3]	z-score [4]	z-score [5]
COc1ccc(CCNC(=O)[C@@H]2c3ccccc3C(=O)N(C(C)C)[C@H]2c2ccc(CO)cc2)cc1	-0.343 (inactive)	-0.898	1.13	-2.13 (inactive)	-0.182 (inactive)	-0.238 (inactive)
Cc1ccc(S[C@]2(C(=O)NCc3ccccc3)CC(=O)N(Cc3ccccc3C(F)(F)F)[C@@H]2c2ccc(CO)cc2I)cc1	0.404 (inactive)	0.623	0.0951	-2.23 (inactive)	0.225 (inactive)	0.923 (inactive)
CC1CC/C=C\[C@H]2OC34C=CCN(CCN5CCOCC5)C(=O)[C@H]3N(C(CO)C(C)C)C(=O)[C@@H]4C2C(=O)O1 (some centres not stated)	0.287 (inactive)	0.054	-0.0648	-7 (inactive)	0.607 (inactive)	0.284 (inactive)
C=C(C)C1CN([C@H](CO)c2ccccc2)C(=O)/C1=C\c1ccccc1 (some centres not stated)	-0.598 (inactive)	0.36	-1.9	-1.05 (inactive)	-0.484 (inactive)	-0.234 (inactive)
COc1cccc(C)c1NC(=O)O[C@H]1[C@H](OC(=O)Nc2ccccc2-c2ccccc2)[C@@H](OC(=O)Nc2ccccc2-c2ccccc2)[C@@H](OC)O[C@@H]1CO	1.22 (inactive)	0.89	-2.26	-3.57 (inactive)	0.609 (inactive)	0.604 (inactive)
CC(C)[Si](C#Cc1ccccc1)(O[C@H](c1ccccc1)c1cn(Cc2ccccc2)nn1)C(C)C	0.0554 (inactive)	0.877	-1.18	-1.11 (inactive)	0.0998 (inactive)	0.124 (inactive)
CCOC(=O)C[C@H]1[C@H](OC(=O)Cc2ccc3c(c2)OCO3)[C@@H](NC(=O)CC(C)C)c2cc(OCCCO)ccc2N1C(=O)c1ccc2ccccc2n1	0.216 (inactive)	0.784	-2.04	-4.65 (inactive)	-0.0615 (inactive)	0.252 (inactive)
Cc1ccc(S(=O)(=O)N2[C@@H](c3ccccc3)C(C(=O)O)=CC[C@H]2c2ccc(F)cc2)cc1	-0.311 (inactive)	-0.0114	-0.204	-5.57 (inactive)	0.388 (inactive)	0.391 (inactive)
COCCCNC(=O)[C@@]1(CCC(=O)OC(C)(C)C)N=C(c2ccc(OCCCO)cc2)O[C@H]1c1ccccc1	0.809 (inactive)	0.754	-0.0488	-4.75 (inactive)	0.185 (inactive)	0.633 (inactive)
COCCOC(=O)N1C(=O)[C@@]2(c3cc(C#CCNC(N)=O)ccc31)[C@H](C(=O)Nc1nc3ccccc3s1)[C@H]1C(=O)O[C@H](c3ccccc3)[C@H](c3ccccc3)N1[C@@H]2c1ccc(O)cc1	-0.0637 (inactive)	0.321	0.106	-0.879 (inactive)	-0.0038 (inactive)	-0.0749 (inactive)
C=C(CC1([C@@H](NP(=O)(c2ccccc2)c2ccccc2)[C@H]2C[C@@H]2CCCC)CC1)c1cccc(OC)c1	-0.68 (inactive)	-0.207	-0.0814	-1.55 (inactive)	0.731 (inactive)	0.788 (inactive)
O=C1NC(=O)C2C1C=CC(C(O)c1ccc(F)cc1)N2Nc1ccc(Cl)cc1Cl (configuration not stated)	-0.138 (inactive)	-0.258	-0.525	-5.48 (inactive)	-0.142 (inactive)	0.116 (inactive)
[N-]=[N+]=Nc1ccccc1C[C@]1(C(N)=O)COC(c2ccc(OCCCO)cc2)=N1	0.29 (inactive)	0.546	-1.88	-4.74 (inactive)	-0.393 (inactive)	-0.137 (inactive)
C[C@]1(C(=O)NCC(F)(F)F)c2ccccc2C(=O)N(Cc2cc(C(F)(F)F)cc(C(F)(F)F)c2)[C@H]1c1ccc(CO)cc1	0.0939 (inactive)	0.21	0.528	-3.48 (inactive)	-0.496 (inactive)	-0.308 (inactive)
COC(=O)[C@]1(Cc2ccccc2CN=[N+]=[N-])N=C(c2ccc(OCCCO)cc2)O[C@@H]1c1ccccc1N=[N+]=[N-]	0.0771 (inactive)	0.724	-2.04	0.381 (inactive)	-0.485 (inactive)	-0.543 (inactive)
C=C(CCCC)/C(=C/C[C@@H](OC(C)=O)c1cccc(OCCO)c1)c1cc(C(=O)OC)ccc1OC	-0.234 (inactive)	0.826	-3.06	-5.01 (inactive)	0.496 (inactive)	0.331 (inactive)
CCOC(=O)C=C1C[C@@H](c2cccc([N+](=O)[O-])c2)O[C@@H](c2cccc([N+](=O)[O-])c2)O1	0.232 (inactive)	0.673	-2.18	0.392 (inactive)	-0.447 (inactive)	-0.443 (inactive)
CCCCCN1CC=CC23O[C@@H]4/C=C\CCCOC(=O)C4[C@H]2C(=O)N(CCCCCO)[C@@H]3C1=O (some centres not stated)	0.388 (inactive)	0.199	0.0701	-4.75 (inactive)	0.726 (inactive)	0.576 (inactive)
COC(=O)c1c2oc(c1C(=O)OC)C(=O)N[C@H](Cc1ccccc1)Cn1cc(nn1)C1(CCCCC1)NC(=O)N[C@H](CO)CC2	0.772 (inactive)	-0.652	0.764	-3.34 (inactive)	-0.0529 (inactive)	-0.669 (inactive)
C=C(CCCC)C(=O)CC[C@@H](OC(C)=O)c1ccc(OCCO)cc1	0.386 (inactive)	0.607	-2.07	-5.09 (inactive)	-0.266 (inactive)	-0.266 (inactive)
C=C[C@@H](CO)NS(=O)(=O)c1ccc(Br)cc1	-0.987 (inactive)	-1.58	-0.345	0.553 (inactive)	-0.734 (inactive)	-0.695 (inactive)
C=CC[C@]12N=C(c3ccc(OCCCO)cc3)O[C@H]1c1ccccc1N(CCC)C2=O	-0.0641 (inactive)	0.842	-2.33	-4.5 (inactive)	-0.206 (inactive)	-0.234 (inactive)
CN(C)CCCCCCNC(=O)[C@@H]1C[C@@H]2C(=O)N[C@@H](CCCC[N+](C)(C)C)C(=O)N2[C@@H]1c1cccc(OCCO)c1	0.877 (inactive)	-0.0938	-0.143	-1.8 (inactive)	0.559 (inactive)	0.952 (inactive)
COC(=O)[C@@]1(Cc2ccc(OC)cc2)[C@@H]2[C@@H](CC(=O)[C@H]2CC(=O)C(=O)N(C)C)CN1C(=O)c1ccccc1	0.206 (inactive)	0.516	-1.56	-2.61 (inactive)	0.0341 (inactive)	-1.04 (inactive)
COCCCNC(=O)[C@@]1(Cc2ccccc2I)c2ccccc2C(=O)N(Cc2ccccc2OC)[C@H]1c1ccc(CO)cc1	1.02 (inactive)	0.0714	-1.07	-4.88 (inactive)	-0.14 (inactive)	0.04 (inactive)
CC(C)C[C@H]1NC(=O)CNC(=O)[C@@]23C(=O)N[C@@H](Cc4ccccc4)C2[C@H](C)[C@@]2(C)O[C@H]2C3/C=C/C/C=C\CNC1=O (some centres not stated)	0.282 (inactive)	0.685	0.933	-5.94 (inactive)	-0.386 (inactive)	-0.0588 (inactive)
CCN1C(=O)C2CC(=O)C3C(CN(S(=O)(=O)c4ccc(C)cc4)C3c3ccc(C)cc3)C2C1=O (configuration not stated)	0.761 (inactive)	-0.248	0.38	-4.69 (inactive)	0.137 (inactive)	-0.0394 (inactive)

Reference: PubChem BioAssay
